“And” between values parts separate entries of the source, which are not always exact repeats. Equal values may be shown once. Hit rate of the full screen: of about 5,500 compounds, about 2,000 (36%) were called active. Roughly 18% stayed inconclusive and do not appear here. Rule as the data show it: active = normalized growth mostly below about 0.91 (no sharp cut-off); inconclusive = no clear call, values can overlap the other calls; inactive = mostly above about 0.92. Some of the results follow.
Test: chemical genetic growth profiling, strain panel (AID 1159580);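 also: tested at 20 µM; growth read once vehicle control cultures reached saturation at 30 °C; 1 = growth at the plate median or of vehicle wells; lower values mean less growth of the strain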
Details: growth OD

Measured: normalized growth

CN(C)CCN(Cc1cccs1)c1ccccn1
active: S. cerevisiae deletion strains, locus YJR066W, strain TOR1, active compounds read low 0.82
inactive: S. cerevisiae deletion strains, locus YJR075W, strain HOC1, active compounds read low 0.98 and 1.01 | S. cerevisiae deletion strains, locus YKL009W, strain mrt4, active compounds read low 1.02 | S. cerevisiae deletion strains, locus YKL068W, active compounds read low 1.01 | S. cerevisiae deletion strains, locus YKL085W, strain MDH1 (second series), active compounds read low 0.997 | S. cerevisiae deletion strains, locus YKL085W, strain MDH1, active compounds read low 0.997 | S. cerevisiae deletion strains, locus YKL160W, strain elf1, active compounds read low 1.01 | S. cerevisiae deletion strains, locus YKL190W, strain CNB1, active compounds read low 0.985 | S. cerevisiae deletion strains, locus YKR001C, strain vps1, active compounds read low 0.986 | S. cerevisiae deletion strains, locus YKR026C, strain gcn3, active compounds read low 1.01 | S. cerevisiae deletion strains, locus YKR091W, strain srl3, active compounds read low 1 | S. cerevisiae deletion strains, locus YLL001W, strain dnm1, active compounds read low 1.01 | S. cerevisiae deletion strains, locus YLL026W, active compounds read low 1 | S. cerevisiae deletion strains, locus YLL041C, strain sdh2, active compounds read low 1.01 | S. cerevisiae deletion strains, locus YLR027C, strain aat2, active compounds read low 1.01 | S. cerevisiae deletion strains, locus YLR039C, strain RIC1, active compounds read low 1.03 | S. cerevisiae deletion strains, locus YLR058C, strain SHM2, active compounds read low 1.02 | S. cerevisiae deletion strains, locus YLR102C, strain apc9, active compounds read low 1.01 | S. cerevisiae deletion strains, locus YLR113W, strain HOG1, active compounds read low 0.995 | S. cerevisiae deletion strains, locus YLR221C, strain rsa3, active compounds read low 1.01 | S. cerevisiae deletion strains, locus YLR258W, strain gsy2, active compounds read low 1.01 | S. cerevisiae deletion strains, locus YLR262C, strain YPT6 (second series), active compounds read low 1.01 | S. cerevisiae deletion strains, locus YLR262C, strain YPT6, active compounds read low 1.11 | S. cerevisiae deletion strains, locus YLR268W, strain sec22, active compounds read low 1.01 | S. cerevisiae deletion strains, locus YLR320W, strain mms22, active compounds read low 1.04 | S. cerevisiae deletion strains, locus YLR330W, strain CHS5, active compounds read low 1 | S. cerevisiae deletion strains, locus YLR342W, strain FKS1 (second series), active compounds read low 1.04 | S. cerevisiae deletion strains, locus YLR342W, strain FKS1, active compounds read low 1.01 | S. cerevisiae deletion strains, locus YLR357W, strain rsc2, active compounds read low 1.03 | S. cerevisiae deletion strains, locus YLR370C, strain arc18, active compounds read low 1.02 | S. cerevisiae deletion strains, locus YLR371W, strain rom2, active compounds read low 1.01 | S. cerevisiae deletion strains, locus YLR384C, strain iki3, active compounds read low 1.01 | S. cerevisiae deletion strains, locus YLR418C, strain cdc73, active compounds read low 1.02 | S. cerevisiae deletion strains, locus YML016C, strain PPZ1, active compounds read low 1.01 | S. cerevisiae deletion strains, locus YML032C, strain rad52, active compounds read low 0.988 | S. cerevisiae deletion strains, locus YML120C, strain ndi1, active compounds read low 1.01 | S. cerevisiae deletion strains, locus YML124C, strain tub3, active compounds read low 1.01 | S. cerevisiae deletion strains, locus YMR058W, strain fet3, active compounds read low 1.01 | S. cerevisiae deletion strains, locus YMR078C, strain ctf18, active compounds read low 1.02 | S. cerevisiae deletion strains, locus YMR125W, strain sto1, active compounds read low 1.01 | S. cerevisiae deletion strains, locus YMR129W, active compounds read low 1.01 | S. cerevisiae deletion strains, locus YMR205C, strain PFK2, active compounds read low 1.02 | S. cerevisiae deletion strains, locus YMR223W, strain ubp8, active compounds read low 1.05 | S. cerevisiae deletion strains, locus YMR231W, strain pep5, active compounds read low 1.01 | S. cerevisiae deletion strains, locus YMR307W, strain GAS1, active compounds read low 1.02 | S. cerevisiae deletion strains, locus YNL067W, strain RPL9B, active compounds read low 0.997 | S. cerevisiae deletion strains, locus YNL071W, strain lat1, active compounds read low 1 | S. cerevisiae deletion strains, locus YNL128W, strain TEP1, active compounds read low 1.02 | S. cerevisiae deletion strains, locus YNL153C, strain GIM3, active compounds read low 0.989 and 1.02 | S. cerevisiae deletion strains, locus YNL175C, strain NOP13, active compounds read low 1.02 | S. cerevisiae deletion strains, locus YNL183C, strain NPR1, active compounds read low 0.886 | S. cerevisiae deletion strains, locus YNL197C, strain WHI3, active compounds read low 0.992 | S. cerevisiae deletion strains, locus YNL209W, strain ssb2, active compounds read low 1 | S. cerevisiae deletion strains, locus YNL224C, strain SQS1, active compounds read low 1.01 | S. cerevisiae deletion strains, locus YNL233W, strain BNI4, active compounds read low 0.986 | S. cerevisiae deletion strains, locus YNL248C, strain rpa49, active compounds read low 1.02 | S. cerevisiae deletion strains, locus YNL250W, strain rad50, active compounds read low 1.02 | S. cerevisiae deletion strains, locus YNL271C, strain bni1, active compounds read low 1.01 | S. cerevisiae deletion strains, locus YNL298W, strain CLA4, active compounds read low 1.01 | S. cerevisiae deletion strains, locus YNL307C, strain MCK1, active compounds read low 1.02 | S. cerevisiae deletion strains, locus YNL322C, strain KRE1 (second series), active compounds read low 1.01 | S. cerevisiae deletion strains, locus YNL322C, strain KRE1, active compounds read low 0.991 | S. cerevisiae deletion strains, locus YNR049C, strain mso1, active compounds read low 1.02 | S. cerevisiae deletion strains, locus YNR052C, strain pop2, active compounds read low 1.01 | S. cerevisiae deletion strains, locus YOL006C, strain TOP1, active compounds read low 0.902 | S. cerevisiae deletion strains, locus YOL012C, strain htz1 0.737 | S. cerevisiae deletion strains, locus YOL147C, strain pex11, active compounds read low 1.02 | S. cerevisiae deletion strains, locus YOR001W, strain rrp6, active compounds read low 1 | S. cerevisiae deletion strains, locus YOR061W, strain CKA2, active compounds read low 1.01 | S. cerevisiae deletion strains, locus YOR069W, strain VPS5, active compounds read low 1.01 | S. cerevisiae deletion strains, locus YOR070C, strain gyp1, active compounds read low 1.01 | S. cerevisiae deletion strains, locus YOR080W, strain dia2, active compounds read low 1 | S. cerevisiae deletion strains, locus YOR083W, strain WHI5 (second series), active compounds read low 1.01 | S. cerevisiae deletion strains, locus YOR083W, strain WHI5, active compounds read low 1.01 | S. cerevisiae deletion strains, locus YOR106W, strain vam3, active compounds read low 0.998 | S. cerevisiae deletion strains, locus YOR136W, strain idh2, active compounds read low 1.01 | S. cerevisiae deletion strains, locus YOR144C, strain elg1, active compounds read low 1.01 | S. cerevisiae deletion strains, locus YOR184W, strain ser1, active compounds read low 1.01 | S. cerevisiae deletion strains, locus YOR231W, strain MKK1, active compounds read low 0.88 | S. cerevisiae deletion strains, locus YOR265W, strain rbl2, active compounds read low 1.01 | S. cerevisiae deletion strains, locus YOR270C, strain vph1, active compounds read low 1 | S. cerevisiae deletion strains, locus YOR290C, strain snf2, active compounds read low 1.01 | S. cerevisiae deletion strains, locus YOR316C, strain cot1, active compounds read low 1.01 | S. cerevisiae deletion strains, locus YPL051W, strain arl3, active compounds read low 1.01 | S. cerevisiae deletion strains, locus YPL055C, strain LGE1, active compounds read low 0.929 | S. cerevisiae deletion strains, locus YPL078C, strain atp4, active compounds read low 1 | S. cerevisiae deletion strains, locus YPL106C, strain sse1, active compounds read low 1 | S. cerevisiae deletion strains, locus YPL240C, strain hsp82, active compounds read low 1.01 | S. cerevisiae deletion strains, locus YPL256C, strain CLN2, active compounds read low 0.98 | S. cerevisiae deletion strains, locus YPR119W, strain clb2, active compounds read low 1.01 | S. cerevisiae deletion strains, locus YPR141C, strain kar3, active compounds read low 1 | S. cerevisiae deletion strains, locus YPR163C, strain tif3, active compounds read low 1.01 | S. cerevisiae deletion strains, locus YPR167C, strain met16, active compounds read low 1.01 | S. cerevisiae deletion strains, strain wtn01, active compounds read low 1.01 | S. cerevisiae strains, strain wild type, active compounds read low 1
